Where a name gives a salt, the structure may show the parent alone. ± gives the uncertainty stated by the source.
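Also: viable cell number estimated from Alamar Blue fluorescence read at 560/90, part of a single-dose primary screen of an FDA-approved drug library.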

The assay has as its system U87. As to the kind of experiment: cell viability relative to vehicle control; higher = less growth inhibition (less active). The settings on record: 10 µM; 72 h.
Take `CC(C)[C@]12O[C@H]1[C@@H]1O[C@]13[C@]1(O[C@H]1C[C@H]1C4=C(CC[C@@]13C)C(=O)OC4)[C@@H]2O`: the cell viability came out at 26.3 ± 2.5%.

For the molecule `Oc1ccc2c3c1O[C@H]1[C@@H](O)CC[C@@]4(O)[C@@H](C2)N(CC2CCC2)CC[C@]314` [Nalbuphine], the cell viability was 99.2 ± 7.3%.

On to `CCN(C(C)=O)c1cccc(-c2ccnc3c(C#N)cnn23)c1` [Zaleplon], for which the cell viability is 111.7 ± 0.3%.

Consider `C[C@]12CCC(=O)C[C@@H]1CC[C@@H]1[C@@H]2CC[C@@]2(C)[C@H]1CC[C@]2(C)O` [Mestanolone], for which the cell viability worked out at 105.6 ± 0.93%.

Turning to `COc1ccc2[nH]cc(CCN)c2c1` [5-Methoxytryptamine], the cell viability is 109 ± 1.3%.

For the molecule `FC(F)(F)c1cccc(N2CCNCC2)c1`, the cell viability came out at 109 ± 1.2%.

As to `C[C@]12CC[C@H]3[C@@H](CCC4=CC(=O)CC[C@@H]43)[C@@H]1CC[C@@H]2O` [Nandrolone], the cell viability was 101.5 ± 0.8%.

Regarding `NC1=NC(=O)C(c2ccccc2)O1` (stereo not given) [Pemoline], the cell viability stood at 102.8 ± 0.87%.

With `c1ccc2c3c([nH]c2c1)CNCC3`, the cell viability came out at 104 ± 1.1%.

As for `CCCCC/C=C\C/C=C\C/C=C\C/C=C\CCCC(=O)Nc1ccc(O)cc1`, the cell viability is 100.5 ± 0.91%.

On to `CS(=O)(=O)Nc1ccc(Cc2noc(-c3ccc4[nH]cc(CCN)c4c3)n2)cc1`, for which the cell viability amounted to 106 ± 1.2%.

For `CC(C)CC(N(C)C)C1(c2ccc(Cl)cc2)CCC1` (stereo not given), the cell viability was determined as 108 ± 1.9%.

With `COc1ccc2c(c1)[C@]13CCCC[C@@H]1[C@H](C2)N(C)CC3` [d-3-Methoxy-N-methylmorphinan hydrobromide], the cell viability is 103 ± 1.2%.

Take `C[C@H]1CCC[C@H](O)CCCCCc2cc(O)cc(O)c2C(=O)O1`: the cell viability was 107 ± 2.7%.

Consider `CNC(=O)Oc1ccc2c(c1)[C@]1(C)CCN(C)[C@@H]1N2C` [Physostigmine], for which the cell viability is 93 ± 1.4%.

The values are drawn from the supplement of paper PMC3898565.
